The record followed here is PubChem BioAssay (NCI).

About 83,000 compounds went through this panel and 20% of them were active in at least one assay; those are over-represented in the sample as a whole.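 Values shown are percent growth following 48 h exposure of cells in 96-well plates to a single concentration of compound; below 10 was considered active.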 Values without a mark were called inactive. The source made the active and inactive calls.

This test has as its system CAKI-1 renal. Nature of the test: NCI-60 one-dose screen, 48 h (100 = growth as untreated, 0 = no growth, -100 = all killed). Conditions: 10 µM unless noted. As to the method:
Growth inhibition of the CAKI-1 human tumor cell line is measured as a screen for anti-cancer activity. Cells are grown in 96 well plates and exposed to the test compound for 48 hours. Compounds are tested at a single concentration, which is 10^-5 M for most compounds. The reported endpoint is percent growth (GI% or GIPRCNT), where numbers from 0 - 100% represent growth inhibition, and numbers from -100% - 0 represent cell death. For example, a value of 40 represents 60% growth inhibition. A value of 0 means no net growth occurred over the course of the experiment. A value of -40 indicates 40% of cells at the beginning of the experiment died by the end of the experiment. A value of -100 means all cells are dead at the end of the experiment.
NCI-60 Human Tumor Cell Lines Screen was performed using the standard one-dose NCI protocol, which is described in more detail at https://dtp.cancer.gov/discovery_development/nci-60/default.htm.
Compounds with GIPRCNT values below 10 were considered active. Activity score was based on GIPRCNT using the following formula: […]
Score is 0 for GIPRCNT values of 100 or above, 50 for GIPRCNT values of 0, and 100 for GIPRCNT values of -100.
Consider `CC[C@H](C)[C@H](NC(=O)c1cccn1C)C(=O)N(C)[C@H](C[C@@H](OC(C)=O)c1nc(C(=O)N[C@@H](Cc2ccccc2)C[C@H](C)C(=O)OC)cs1)C(C)C`, for which the growth is 25.1%.

Consider `O=C1CC2(CC3(Cl)C(Cl)=C(Cl)C2(Cl)C3(Cl)Cl)C(=O)O1` (stereo not given), for which the growth was 97.9%.

In the case of `Oc1c(O)c(Cl)c(Cl)c(Cl)c1Cl`, the growth was 81.7%.

For the compound `O=[N+]([O-])c1cc([N+](=O)[O-])c(Cl)cc1Cl`, the growth was -81.2% (active).

`O=C1C2CCC1C(N1CCCC1)CC2` (stereo not given): the growth is 97.7%.

In the case of `N#CC1(C#N)C(c2ccc(N(CCCl)CCCl)cc2)OC23CCCCC2C1(C#N)C(=N)O3` (stereo not given), the growth was 55.8%.

In the case of `CN1C(=O)C23CC4(C56CC78SSC(CO)(C(=O)N7C5Nc5ccccc56)N(C)C8=O)c5ccccc5NC4N2C(=O)C1(CO)SS3` (stereo not given), the growth is -98.7% (active).

Consider `O=C(O)CNC(=O)C(Cl)(Cl)Cl`, for which the growth is 89.1%.

For `[Cl][Hg][n]1c(-c2ccco2)nc2ccccc21`, the growth was 107%.

In the case of `COc1ccc(/C=C\c2cc(OC)c(OC)c(OC)c2)c(NS(=O)(=O)c2ccc(Cl)cc2)c1O`, the growth was 28.1%.

`O=C(O)c1c(Cl)n(Cc2ccc(O)cc2)c2ccc(O)cc12`: the growth is 95.2%.

Regarding `Cc1ccccc1NC(=NCCCN1CC1)Nc1ccccc1C`, the growth was 77.5%.

Regarding `N#CC1C(C#N)C2CCC1C1C2N1c1ccccc1` (stereo not given), the growth is 98.9%.

With `CC1(C)CN1P(=O)(N1CC1(C)C)N1CC1(C)C` (stereo not given), the growth is 110%.

For the compound `ClCCN(CCCl)c1ccc(-n2cnc3c(Cl)ncnc32)cc1`, the growth is -88.2% (active).

Turning to `COC(C(=O)[C@@H](O)[C@@H](C)O)[C@@H]1Cc2cc3cc(O[C@H]4C[C@@H](O[C@H]5C[C@@H](O)[C@H](O)C(C)O5)[C@H](O)C(C)O4)c(C)c(O)c3c(O)c2C(=O)[C@H]1O[C@H]1C[C@@H](O[C@H]2C[C@@H](O[C@H]3C[C@@H](O)[C@@H](O)C(C)O3)[C@@H](O)C(C)O2)[C@H](O)C(C)O1` (stereo not given in full), the growth is 12.6%.

As to `COc1ccc(/C=C\c2cc(OC)c(OC)c(OC)c2)cc1OCC(=O)Nc1nc2ccc(F)cc2s1`, the growth was 16.9%.

As to `CC(=O)[O][Hg][O]C(C)=O`, the growth was 92.3%.

For `COc1cc2c(cc1OCCCCCn1c(-c3ccco3)nc3ccccc31)N=C[C@@H]1CCCN1C2=O`, the growth was 12%.

`CC[C@]12C=CCN3CC[C@@]4(c5ccc(OC)cc5N(C)[C@H]4[C@@](O)(C(=O)OC)[C@@H]1OC(=O)CCCC[P+](c1ccccc1)(c1ccccc1)c1ccccc1)[C@@H]32`: the growth was 85.9%.

As to `O=C(N/N=C/c1ccc(N(CCCl)CCCl)cc1)c1cccc2ccccc12`, the growth is 80.5%.

Regarding `CC1[C@H](C)OC(=O)CC(O)CC(O)CC(O)CCC(O)C(O)C[C@]2(O)CC(O)C(C(=O)O)C(CC(OC3O[C@H](C)[C@@H](O)[C@H](N)[C@@H]3O)/C=C/C=C/C=C/C=C/CC/C=C/C=C/[C@H](C)[C@H]1O)O2` (stereo not given in full), the growth is 88.6%.

Consider `Cc1cc(N(CCCl)CCCl)ccc1C=Nc1cccnc1`, for which the growth is 12.7%.

Consider `CC(=O)OC1CCC2(C)C(CCC3C2CC(=O)C2(C)C3CC(Sc3ccc(N(CCCl)CCCl)cc3)C2C(C)=O)C1` (stereo not given), for which the growth is 68%.

Take `CC12CCC3C(CCC4Cc5[nH]c6ccccc6c5CC43C)C1CCC2O` (stereo not given): the growth is 45.1%.

Regarding `CCOC(=O)c1c(C)n(Cc2ccccc2)c2cc(CN(C)C)c(O)cc12`, the growth was 61.6%.

`O=[N+]([O-])/C=C\c1ccc(Cl)c(Cl)c1`: the growth was 84.7%.

Take `Clc1ccc(CSC(Cn2ccnc2)c2ccc(Cl)cc2Cl)cc1` (stereo not given): the growth is 20.8%.

On to `C=CCn1cc(C=C2C(=O)N(C)C(=O)N(C)C2=O)c2ccccc21`, for which the growth is 90.3%.

Regarding `O=C(Nc1ccncc1F)c1cn(CC2CC2)c2ccccc12`, the growth is 98.2%.

Take `Nc1ncnc2n[nH]nc12`: the growth is 40.1%.

In the case of `CCC1CC(O)c2c(O)c3c(c(O)c2C1O)C(=O)c1cccc(O)c1C3=O` (stereo not given) (tested in a mixture with another compound), the growth is 0.243% (active).

For `COc1cc2c(=O)n(C3CCCCCCC3)c3c4cc[nH]c4ncc3c2cc1OC`, the growth is 54.6%.

`Cc1ccc(N2COOC3(OOC2)C2CC4CC(C2)CC3C4)cc1`: the growth was 53.7%.

For `Cn1cc(C=O)c2nccnc21`, the growth is 91.4%.

`CN[C@]1(c2ccccc2Cl)CCCC[C@H]1NCCCN1CCN(C)CC1`: the growth was 87.3%.

Take `C#C[C@]1(OC(=O)CCCCCC)CC[C@H]2[C@@H]3CCC4=CC(=O)CC[C@@H]4[C@H]3CC[C@@]21C`: the growth is 56.1%.

As to `CC(C)(C)C(=O)OCOP(=O)(OCOC(=O)C(C)(C)C)C1CCCN(O)C1=O` (stereo not given), the growth is 5.9% (active).

Consider `Cc1cc(C)c(CBr)c(C)c1`, for which the growth is 99.1%.

Take `CC12CC=CCC1CCC1C2CCC2(C)C(c3ccc(=O)oc3)CCC12O` (stereo not given): the growth was -57% (active).
